Assay outcomes as filed in PubChem BioAssay.
Hits are enriched below; roughly 19% of the tested compounds scored in any of these assays.
IL-1B inflam inh: inhibitors of inflammasome signaling (IL-1 beta secretion); THP-1 LPS/ATP IL-1B secretion, AlphaLISA, 16 h; hits give low values; activity change, % at 57.5 µM; 360,000 compounds, 4.7% hits; AID 743279; in the data active means activity change below about -50%; inconclusive means mostly about -30% to -49%
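THP-1 cells pretreated 1 hr with compounds (up to 57.5 uM final), then stimulated with LPS (250 ng/mL final) plus ATP (1.25 mM final); secreted IL-1B measured by AlphaLISA after 16 hr, decreased signal indicating inhibition.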
DT40 TDP1 CPT: DT40-hTDP1 cell growth loss with CPT; AID 686979; 420,000 compounds, 12% hits; Potency, µM (highest dose often 46.2 µM), for the others: at the highest dose activity change, negative = growth inhibition, actives largely listed as inhibitors; chicken DT40 Tdp1-/-;hTDP1 cells + 20 nM CPT, ATP luminescence, 48 h; further: potency means the concentration at half of the fitted maximal effect; nearly all actives have a fitted effect of over 55% in size
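Chicken DT40 Tdp1-/- cells stably complemented with human TDP1 were seeded at 400 cells/well in medium containing 20 nM camptothecin, exposed to pin-transferred compounds, and grown at 37 °C for at least 48 hr. Viability was read as ATP luminescence.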
Giardia killer: Giardia lamblia killing; 340,000 compounds, 0.15% hits; activity change, % at 7.66 µM, hits read low; Giardia lamblia trophozoite viability; in the data active means activity change below about -80%; inconclusive means between about -30% and that limit;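 further: parasites exposed to compound for two days anaerobically before the ATP read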
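Trophozoites 100 cells/well + cpd; 48 hrs, 37 deg C, anaerobic. ATPLite 1-Step added, 15-30 min RT, luminescence read (ATP-based viability).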
TDP1 block: inhibitors of human tyrosyl-DNA phosphodiesterase TDP1. Q9NUW8. 350,000 compounds, 0.28% hits. Potency, µM (titrated, usually from 130 µM), for inactives: at the top dose activity change, negative = inhibition, usual class: inhibitors. recombinant TDP1, AlphaScreen DNA substrate cleavage. AID 485290; further: potency means the concentration at half of the fitted maximal effect; nearly all actives have a fitted effect of over 40% in size
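Compounds were preincubated with Tdp1 (1 nM final) for 15 min at room temperature before substrate (15 nM final) started a 5 min reaction; beads (10 ug/ml final) were then added for 10 min before AlphaScreen detection.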
ELG1 repair inh: inhibitors of ELG1-dependent DNA repair in HEK293T cells. 330,000 compounds, 2.3% hits. AID 504467. HEK293T ELG1-luciferase reporter, luminescence, 16 h; DNA damage induced by 5-fluorouridine. Potency, µM (highest dose often 46.1 µM), without a hit: at the highest dose activity change, negative = inhibition, actives largely listed as inhibitors; further: potency means the concentration at half of the fitted maximal effect; nearly all actives have a fitted effect of over 55% in size
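Cells (2,000 per well) received 5-fluorouridine plus test compound or DMSO and were incubated 16 hr at 37 °C, 5% CO2. Luciferase activity was read by luminescence 30 min after ONE-Glo addition; signal suppression marked inhibition of damage-induced ELG1 function.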
TDP1 cell noCPT: qHTS for Inhibitors of human tyrosyl-DNA phosphodiesterase 1 (TDP1): qHTS in cells in absence of CPT | DT40 Tdp1-/- hTDP1 cells, no CPT, ATP luminescence, 48 h | AID 686978, 2013 | 420,000 compounds, 15% hits | Potency, µM (doses to about 46.2 µM), without a hit: at the top dose activity change, negative = growth inhibition, hits mostly inhibitors; further: potency means the concentration at half of the fitted maximal effect; nearly all actives have a fitted effect of over 55% in size
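Seeded 400 DT40-hTDP1 cells/well (vehicle DMSO, no 20 nM CPT); pinned compounds; ≥48 hr at 37 °C; CellTiter-Glo luminescence as viability measure.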
ELG1 FLuc counter: luciferase inhibition in cell-free luciferin readout for ELG1 hits. 350 compounds, 3% hits. Potency, µM (titrated, usually from 46.1 µM), without a hit: at the top dose activity change, negative = inhibition, most hits filed as inhibitors. cell-free firefly luciferase luminescence counter-screen, ViewLux. shares compounds with ELG1 repair inh; further: potency means the concentration at half of the fitted maximal effect
ELG1 Luc conf: confirmation of human ELG1-dependent DNA repair inhibitors; shares compounds with ELG1 repair inh; HEK293T ELG1-luciferase levels, luminescence; cells co-treated with 5-fluorouridine; Potency, µM (doses to about 46.1 µM), without a hit: at the top dose activity change, negative = inhibition, most hits filed as inhibitors; 670 compounds, 68% hits; further: potency means the concentration at half of the fitted maximal effect; nearly all actives have a fitted effect of over 55% in size
Target sequence (Q96QE3 whole entry, looked up): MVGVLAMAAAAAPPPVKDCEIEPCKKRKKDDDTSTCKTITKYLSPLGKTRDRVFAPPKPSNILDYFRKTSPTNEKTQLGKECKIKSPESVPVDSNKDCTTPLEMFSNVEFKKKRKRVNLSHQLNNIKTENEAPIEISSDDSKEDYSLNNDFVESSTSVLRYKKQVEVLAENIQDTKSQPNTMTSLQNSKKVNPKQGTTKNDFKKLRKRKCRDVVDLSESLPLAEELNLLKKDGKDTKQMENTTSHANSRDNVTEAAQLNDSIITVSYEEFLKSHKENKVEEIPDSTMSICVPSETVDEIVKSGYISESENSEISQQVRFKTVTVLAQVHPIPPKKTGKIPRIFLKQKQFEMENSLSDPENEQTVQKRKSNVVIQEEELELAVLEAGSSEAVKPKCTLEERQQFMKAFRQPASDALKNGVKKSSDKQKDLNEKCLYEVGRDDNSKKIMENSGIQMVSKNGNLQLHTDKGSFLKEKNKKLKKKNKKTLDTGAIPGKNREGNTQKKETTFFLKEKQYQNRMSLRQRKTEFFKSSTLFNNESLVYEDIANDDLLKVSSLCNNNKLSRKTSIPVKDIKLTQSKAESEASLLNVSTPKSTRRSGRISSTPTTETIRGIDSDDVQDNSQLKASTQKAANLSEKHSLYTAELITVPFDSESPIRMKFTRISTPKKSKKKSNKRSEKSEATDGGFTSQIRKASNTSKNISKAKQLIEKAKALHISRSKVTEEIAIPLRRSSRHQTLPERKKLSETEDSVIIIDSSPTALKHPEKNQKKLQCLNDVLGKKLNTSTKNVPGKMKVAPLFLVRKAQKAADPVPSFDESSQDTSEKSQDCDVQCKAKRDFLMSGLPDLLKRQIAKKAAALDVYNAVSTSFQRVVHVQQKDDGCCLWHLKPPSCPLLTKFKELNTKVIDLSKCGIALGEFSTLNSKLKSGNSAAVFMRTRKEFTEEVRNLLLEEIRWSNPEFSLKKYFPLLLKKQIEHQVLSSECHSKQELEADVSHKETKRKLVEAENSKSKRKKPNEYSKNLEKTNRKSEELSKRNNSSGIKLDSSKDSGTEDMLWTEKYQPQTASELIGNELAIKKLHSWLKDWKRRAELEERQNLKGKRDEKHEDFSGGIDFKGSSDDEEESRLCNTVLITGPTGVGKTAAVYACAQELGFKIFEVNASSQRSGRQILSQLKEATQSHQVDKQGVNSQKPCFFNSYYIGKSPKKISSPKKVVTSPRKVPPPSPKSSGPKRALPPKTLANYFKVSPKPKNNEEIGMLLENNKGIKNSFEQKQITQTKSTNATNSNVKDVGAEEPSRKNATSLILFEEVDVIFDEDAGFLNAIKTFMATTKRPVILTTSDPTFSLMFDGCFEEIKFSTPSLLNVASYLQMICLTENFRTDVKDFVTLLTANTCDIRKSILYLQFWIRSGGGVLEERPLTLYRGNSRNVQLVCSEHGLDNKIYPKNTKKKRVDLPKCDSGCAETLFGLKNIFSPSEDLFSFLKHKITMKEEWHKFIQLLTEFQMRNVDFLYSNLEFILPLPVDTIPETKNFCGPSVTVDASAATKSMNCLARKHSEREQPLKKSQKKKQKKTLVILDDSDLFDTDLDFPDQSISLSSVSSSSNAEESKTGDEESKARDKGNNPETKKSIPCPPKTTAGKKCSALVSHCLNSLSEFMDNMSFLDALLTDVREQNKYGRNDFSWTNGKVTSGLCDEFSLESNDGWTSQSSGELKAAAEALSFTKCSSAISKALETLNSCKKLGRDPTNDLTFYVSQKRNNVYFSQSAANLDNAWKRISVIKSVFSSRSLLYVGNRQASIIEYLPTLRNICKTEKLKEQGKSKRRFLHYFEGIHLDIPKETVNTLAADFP
ELG1 MMS Luc: confirmation of human ELG1 repair inhibitors, MMS stimulated; HEK293T luciferase-tagged ELG1 level, MMS stimulated; shares compounds with ELG1 repair inh; Potency, µM (series often up to 46.1 µM), for the others: top-dose activity change, negative = inhibition, actives largely listed as inhibitors; 670 compounds, 53% hits; further: potency means the concentration at half of the fitted maximal effect; nearly all actives have a fitted effect of over 60% in size
ELG1 5-FU: confirmation of ELG1 repair inhibitors: viability with 5FU; shares compounds with ELG1 repair inh; cell viability with 5-FU, ELG1-dependent repair; Potency, µM (highest dose often 46.1 µM), without a hit: at the top dose activity change, negative = viability loss, most hits filed as cytotoxic; 670 tested, under 10 active; AID 624250;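 further: ELG1-luc HEK293T cells cotreated with 5-fluorouridine at 10 µM final; potency means the concentration at half of the fitted maximal effect; viability measured 16 h after compound addition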
ELG1 MMS viab: confirmation of ELG1 repair inhibitors: viability with MMS; shares compounds with ELG1 repair inh; AID 624251; Cell viability with MMS, ELG1-dependent DNA repair; Potency, µM (doses to about 46.1 µM), for inactives: at the highest dose activity change, negative = viability loss, most hits filed as cytotoxic; 670 compounds, 33% hits;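 further: ELG1-luc HEK293T cells co-treated with 10 µM MMS; potency means the concentration at half of the fitted maximal effect; viability read 16 h after compound addition; nearly all actives have a fitted effect of over 60% in size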
ELG1 unstim viab: unstimulated viability counter-screen for ELG1 repair hits | shares compounds with ELG1 repair inh | cell viability counter-screen, unstimulated, luminescence | Potency, µM (titrated, usually from 45.9 µM), inactives show top-dose activity change, negative = loss of viability, hits mostly cytotoxic | 900 compounds, 8% hits | AID 624252;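 further: potency means the concentration at half of the fitted maximal effect; compound exposure lasted 16 hours before reading; nearly all actives have a fitted effect of over 55% in size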
FLuc biochem: firefly luciferase inhibition counter-screen; 350 compounds, 10% hits; Potency, µM (highest dose often 57.5 µM), for the others: top-dose activity, negative = inhibition, usual class: inhibitors; shares compounds with ELG1 repair inh; purified firefly luciferase, luminescence counter-screen; further: potency means the concentration at half of the fitted maximal effect
Numbers without * were called inactive; ? = inconclusive; · = no result given; [ ] = dose if it differs, or a comment. Unless noted, the call rests on the fitted dose curve; in most records, active means well fitted curve in the direction sought with a large enough effect; inconclusive means small, poorly fitted or top-dose-only effect, or another doubt; inactive means no such curve, though single readings can be large; an effect the other way counts as inactive or inconclusive. On the % scale 0 is the no-effect control and ±100 the full control effect.

SMILES	IL-1B inflam inh	DT40 TDP1 CPT	Giardia killer	TDP1 block	ELG1 repair inh	TDP1 cell noCPT	ELG1 Luc conf	ELG1 MMS Luc	ELG1 5-FU	ELG1 MMS viab	ELG1 unstim viab	others
COc1cc(C(=O)Nc2ccccc2C(=O)Nc2ccccn2)cc(OC)c1OC	29.6	4.61µM*	-1.3	0.0%	2µM*	3.26µM*	3.53µM*	12.5µM*	?	?	?
Cc1sc(NC(=O)c2ccco2)c(C(c2cccnc2)N2CCN(c3ccc(F)cc3)CC2)c1C (stereo not given)	?	1.84µM*	-14.5	8.7%	-16.0%	5.8µM*	·	·	·	·	-12.2%	ELG1 FLuc counter=10.7%;FLuc biochem=-0.6%
O=C1CCN(Cc2ccccc2)C=C1c1ccc2ccccc2c1	-2.9	-29.7%	-14.4	7.5%	?	-16.7%	·	·	·	·	-2.2%
Cc1ccc(S(=O)(=O)NCCC(=O)OCC(=O)N2CCCC2=O)cc1C	10.8	-4.7%	-4.5	6.2%	-0.5%	-8.4%	·	·	·	·	·
Cc1cccc2c(=O)cc(CSc3ccccc3NC(=O)C(C)(C)C)[nH]c12	·	-15.9%	·	2.7%	·	-4.5%	·	·	·	·	·
Cc1ccc(Sc2ccc(N3CCCC(C(=O)Nc4ccc(Br)cc4)C3)nn2)cc1 (stereo not given)	·	?	·	5.5%	·	?	·	·	·	·	·
CCc1ccc2oc(-c3cc(NC(=O)c4cc(OC)c(OC)c(OC)c4)ccc3O)nc2c1	·	?	·	1.0%[2.28 µM]	·	?	·	·	·	·	·
Cc1ccc(S(=O)(=O)N2CCCCC2)cc1NC(=O)CN1CCCC1c1cccs1 (stereo not given)	24.3	-25.0%	·	·	·	-23.7%	·	·	·	·	·
COc1cc(C(=O)NC(=S)Nc2ccccc2N2CCCC2)cc(OC)c1OC	-9.2	?	-0.5	9.7%	2.59µM*	20.6µM*	3.97µM*	-18.6%	?	10.0%	?
CC1(C)CC2(CCO1)OC(=O)CC2C(=O)Nc1ccccc1Cl (stereo not given)	20.1	?	13.9	0.0%	12.1%	?	·	·	·	·	·
